# Source: PubChem BioAssay
# Calls of active or inactive are those of the source. Unless noted, how the calls were made is not given here.
# Tests used:
# [1] = A549 cell viability effects, profiling panel, calcein-AM fluorescence, 48 h, basal (AID 1162); conditions: higher = more signal; further: test concentration not given here
# [2] = adipocyte viability effects, profiling panel, cell-based, 3T3-L1 adipocytes, calcein-AM fluorescence, 48 h, basal (AID 1163); conditions: 3T3-L1 adipocytes viability, higher = more signal; further: test concentration not given here
# [3] = HepG2 cell viability effects, profiling panel, calcein-AM fluorescence, 48 h, basal (AID 1164); conditions: higher = more signal; further: test concentration not given here
# [4] = MM1S cell viability effects, profiling panel, calcein-AM fluorescence, 48 h, basal (AID 1165); conditions: higher = more signal;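 further: viability of MM1S multiple myeloma cells under basal unstimulated conditions; test concentration not given here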
# [5] = basal RPMI8226 viability, no added stimulus, profiling panel, cell-based, calcein-AM fluorescence, 48 h, PK04 Diversity Set (AID 1166); conditions: RPMI8226 myeloma viability, higher = more signal;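 further: cells grown under basal conditions without added stimulus; test concentration not given here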
# [6] = basal HepG2 mitochondrial membrane potential changes, profiling panel, cell-based, JC-1 fluorescence, 24 h, 100 nL compound (AID 1167); conditions: higher = more signal; further: test concentration not given here
# [7] = basal 3T3-L1 adipocyte mitochondrial potential changes, profiling panel, cell-based, JC-1 fluorescence, 3T3-L1 adipocytes, 24 h, 100 nL compound (AID 1168); conditions: JC-1 mitochondrial fluorescence, higher = more signal, called active from +8 up or from −8 down; further: test concentration not given here
# [8] = basal RPMI8226 mitochondrial membrane potential changes, profiling panel, cell-based, JC-1 fluorescence, 24 h, 100 nL compound (AID 1169); conditions: RPMI8226 myeloma, JC-1 mitochondrial potential fluorescence, higher = more signal; further: test concentration not given here
# [9] = basal MM1S mitochondrial membrane potential changes, profiling panel, cell-based, JC-1 fluorescence, 24 h, 100 nL compound (AID 1170); conditions: higher = more signal; further: test concentration not given here
# [10] = A549 lung cancer cell viability effects, profiling panel, resazurin fluorescence, 24 h, PK04 Diversity Set (AID 1171); conditions: higher = more signal, called active from +8 up or from −8 down; further: test concentration not given here
# [11] = HepG2 liver cancer cell viability effects, profiling panel, resazurin fluorescence, 24 h, PK04 Diversity Set (AID 1172); conditions: higher = more signal; further: test concentration not given here
# [12] = basal S. cerevisiae growth modulation, no modifier, primary screen, OD600, strain BY4716, 24 h, basal condition (AID 1173); conditions: OD600, 24 h, higher = more signal, called active from +8 up or from −8 down
# [13] = MM1S myeloma cell viability, profiling panel, resazurin fluorescence, basal, 24 h, PK04 Diversity Set (AID 1174); conditions: higher = more signal, called active from +8 up or from −8 down;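 further: MM1S multiple myeloma cell line; test concentration not given here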
# [14] = target: Dihydroorotate dehydrogenase (quinone), mitochondrial (Plasmodium falciparum (isolate 3D7)) (UniProt Q08210); assay: PfDHODH enzyme inhibitors, primary screen, biochemical, C-terminal His tag, absorbance 600 nm (AID 1175); conditions: DCIP absorbance 600 nm, higher = more signal, called active from +8 up or from −8 down;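 further: recombinant parasite enzyme with a five histidine tag at its C terminus; test concentration not given here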
# [15] = P. aeruginosa biofilm formation inhibitors, primary screen, strain PAO1, LB-PBS medium, absorbance 600 nm (AID 1176); further: test concentration not given here; conditions: P. aeruginosa PAO1 growth/biofilm, A600, 12 h; higher = more signal
# [16] = S. cerevisiae RM11-1a growth modifiers, primary screen, strain RM11-1a, OD600, basal, 24 h (AID 1177); conditions: OD600, 24 h, higher = more signal, called active from +8 up or from −8 down;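 further: cultures grown under basal conditions with no added stressor; test concentration not given here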
# [17] = E. coli acrAB mutant growth effects, primary screen, E. coli filamentation inducers, strain DRC39, OD650, 24 h (AID 1178); conditions: higher = more signal, called active from +8 up or from −8 down;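 further: growth measured as culture turbidity by optical density at 650 nm; test concentration not given here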
# [18] = E. coli acrAB mutant growth effects, primary screen, E. coli filamentation inducers, strain DRC39, OD650, 48 h (AID 1179);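 further: screen aims at cell division blockers that make cells filament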; conditions: E. coli DRC39 delta-acrAB growth, higher = more signal, called active from +8 up or from −8 down
# [19] = RPMI8226 myeloma cell viability, profiling panel, resazurin fluorescence, basal, 24 h, PK04 Diversity Set (AID 1180); conditions: higher = more signal;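 further: RPMI8826 multiple myeloma cell line at 5000 cells per well; test concentration not given here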
# [20] = target: E3 ubiquitin-protein ligase XIAP (Homo sapiens) (UniProt P98170); assay: XIAP binders, primary screen, biophysical, small-molecule microarray, fluorescence 635 nm (AID 1181); conditions: small-molecule microarray binding, higher = more signal;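 further: score merges 667 nm emission and signal to noise over triplicate slides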
# Chain of E3 ubiquitin-protein ligase XIAP (Homo sapiens) (P98170 whole entry, looked up): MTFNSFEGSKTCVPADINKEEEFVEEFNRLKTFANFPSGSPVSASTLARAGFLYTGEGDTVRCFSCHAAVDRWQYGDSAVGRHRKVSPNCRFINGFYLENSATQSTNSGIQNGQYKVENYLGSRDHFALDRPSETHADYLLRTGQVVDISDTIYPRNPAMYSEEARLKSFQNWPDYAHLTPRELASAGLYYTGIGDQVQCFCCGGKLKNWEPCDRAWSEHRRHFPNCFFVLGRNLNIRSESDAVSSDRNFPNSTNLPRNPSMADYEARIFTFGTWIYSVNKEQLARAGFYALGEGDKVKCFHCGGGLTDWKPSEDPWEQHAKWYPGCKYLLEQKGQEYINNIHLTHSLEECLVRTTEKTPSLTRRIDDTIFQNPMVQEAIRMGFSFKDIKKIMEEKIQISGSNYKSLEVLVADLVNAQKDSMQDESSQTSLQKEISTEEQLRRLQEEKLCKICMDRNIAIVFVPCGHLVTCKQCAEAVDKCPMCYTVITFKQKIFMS
# Chain of Dihydroorotate dehydrogenase (quinone), mitochondrial (Plasmodium falciparum (isolate 3D7)) (Q08210 whole entry, looked up): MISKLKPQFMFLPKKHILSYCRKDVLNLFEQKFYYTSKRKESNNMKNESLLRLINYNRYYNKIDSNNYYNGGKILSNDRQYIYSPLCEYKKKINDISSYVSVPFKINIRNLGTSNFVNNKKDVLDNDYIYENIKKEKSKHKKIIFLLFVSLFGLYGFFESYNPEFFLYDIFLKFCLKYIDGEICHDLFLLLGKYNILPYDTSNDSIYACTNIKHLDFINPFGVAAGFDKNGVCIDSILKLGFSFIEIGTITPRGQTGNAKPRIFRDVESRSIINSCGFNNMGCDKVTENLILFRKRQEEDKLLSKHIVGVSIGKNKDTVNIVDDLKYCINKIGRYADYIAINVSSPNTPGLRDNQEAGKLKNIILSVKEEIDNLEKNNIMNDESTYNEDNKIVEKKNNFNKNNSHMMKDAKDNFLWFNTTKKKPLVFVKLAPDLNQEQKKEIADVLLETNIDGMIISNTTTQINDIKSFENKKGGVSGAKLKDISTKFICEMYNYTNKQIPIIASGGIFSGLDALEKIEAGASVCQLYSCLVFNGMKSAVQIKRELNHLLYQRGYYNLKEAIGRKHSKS
SMILES,z-score [1],z-score [2],z-score [3],z-score [4],z-score [5],z-score [6],z-score [7],z-score [8],z-score [9],z-score [10],z-score [11],z-score [12],z-score [13],composite z-score [14],z-score [15],z-score [16],z-score [17],z-score [18],z-score [19],composite z-score [20]
COC(=O)CC=C[C@@H](C)[C@@H](C=NOC[C@H]1O[C@H](c2ccccc2)C=C[C@@H]1Oc1ccc(OC)cc1)OC,0.0124,-0.701,-0.56,-0.831,-0.209,-1.05,-0.506 (inactive),0.16,-0.327,1.06 (inactive),0.167,0.805 (inactive),0.0784 (inactive),0.388 (inactive),0.335 (inactive),0.065 (inactive),0.0177 (inactive),-0.0331 (inactive),0.264,0.127
COC(=O)CC=C[C@@H](C)[C@@H](C=NOC(C)CN1CCCc2nc(C)c(C)cc21)OC (stereo not given in full),0.756,-0.274,0.125,0.0457,0.142,-0.16,0.111 (inactive),-0.194,-0.259,-0.399 (inactive),-0.412,0.0692 (inactive),0.141 (inactive),-0.781 (inactive),-0.537 (inactive),-0.151 (inactive),-0.222 (inactive),-0.0403 (inactive),-1.26,0.137
O=C1C[C@@H](O)[C@@H](O)[C@@H]2[C@@H]3C(=O)N(Cc4ccc5c(c4)OCO5)C(=O)[C@@H]3CC[C@H]12,0.474,1.46,0.517,0.0737,-0.0121,-0.0331,-0.221 (inactive),0.522,1.37,-0.0495 (inactive),0.201,0.0442 (inactive),-0.0254 (inactive),-0.564 (inactive),-0.0121 (inactive),-0.545 (inactive),-0.494 (inactive),-0.389 (inactive),-0.0372,-0.152
CCOC(=O)[C@H](Cc1ccccc1)NC(=O)CCC1CC(OC(=O)NCc2ccc3c(c2)OCO3)CC2(CCCC(COC(=O)NCCC(C)C)O2)O1 (stereo not given in full),0.339,1.36,-1.58,-3.41,-3.9,0.162,-0.375 (inactive),-0.212,-1.32,-0.149 (inactive),-0.341,-0.426 (inactive),0.812 (inactive),0.55 (inactive),-1.17 (inactive),0.895 (inactive),0.308 (inactive),0.249 (inactive),0.75,-0.0559
CCOC(=O)[C@H](CC(C)C)NC(=O)CCC1CC(OC(=O)NCc2cccc3ccccc23)CC2(CCCC(COC(=O)NCCC(C)C)O2)O1 (stereo not given in full),2.25,0.944,0.312,-3.2,-1.05,0.162,0.199 (inactive),-0.17,-1.27,0.169 (inactive),0.232,-2.17 (inactive),0.771 (inactive),-2.64 (inactive),0.131 (inactive),-3.91 (inactive),-0.259 (inactive),-0.457 (inactive),-0.286,0.117
O=C1[C@H]2[C@H]3[C@H](O)[C@H](O)CC(=NOC[C@@H](O)COCc4ccco4)[C@H]3CC[C@H]2C(=O)N1C[C@@H]1CCCO1,-0.0501,-1.11,-1.22,0.313,-0.907,-0.809,-0.605 (inactive),-0.271,-0.278,0.622 (inactive),0.639,0.0107 (inactive),-0.324 (inactive),-0.199 (inactive),0.07 (inactive),-0.0915 (inactive),-0.481 (inactive),-0.467 (inactive),0.15,-0.217
O=C1OCCC=C1C(O)CCc1ccccc1 (stereo not given),0.0955,-0.831,-0.354,-0.575,0.146,-0.895,-0.54 (inactive),0.0715,-0.517,-0.0147 (inactive),0.0362,-0.567 (inactive),-0.649 (inactive),-0.0757 (inactive),-0.564 (inactive),-0.415 (inactive),0.258 (inactive),0.137 (inactive),-0.573,-0.202
CC(C)=CCCC(C)=CCON=C1C[C@@H](O)[C@@H](O)[C@@H]2[C@@H]3C(=O)N(c4ccc(F)cc4F)C(=O)[C@@H]3CC[C@H]12,-1.39,0.719,0.0201,-3.06,0.579,-2.26,0.866 (inactive),-0.786,-1.55,0.619 (inactive),0.844,-2.97 (inactive),0.257 (inactive),-1.42 (inactive),0.671 (inactive),-0.777 (inactive),0.375 (inactive),0.438 (inactive),1.32,-0.0939
CCN1C(=O)[C@H]2[C@H]3[C@H](O)[C@H](O)CC(=O)[C@H]3CC[C@H]2C1=O,0.0697,0.015,-0.0937,0.14,-1.17,-0.531,-0.386 (inactive),-0.0768,0.816,0.26 (inactive),-0.195,-0.286 (inactive),-0.242 (inactive),-0.794 (inactive),-0.543 (inactive),-0.896 (inactive),-0.519 (inactive),-0.177 (inactive),-0.0216,-0.0476
